PubChem BioAssay (Tox21)
“And” between values parts separate entries of the source, which are not always exact repeats. Equal entries are not always repeated. Inconclusive results are not listed. Entries that show only a call come without a potency. Values without a mark were called inactive. The source made the active and inactive calls. Calls follow the shape of the dose curve; as a rule, active = well fitted curve in the direction sought with a large enough effect in the repeat runs; inconclusive = weak or mixed curves; inactive = no such curve, though single readings can be large; an effect the other way counts as inactive or inconclusive.

Experiments:
[1] = qHTS assay to identify small molecule antagonists of the retinoid acid receptor (RAR) signaling pathway - cell viability counter screen (AID 1159551); also: nearly all actives have a fitted effect of over 35% in size; also: potency is read from the fitted curve at half-maximal effect
How it was run: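 C3RL4 cells were seeded overnight at 37 C, then treated with compounds plus 1 uM (final) retinol for 6 h at 37 C. Viability was read as ATP by CellTiter-Glo luminescence after 30 min at room temperature.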

[2] = qHTS assay to identify small molecule antagonists of the estrogen related receptor (ERR) signaling pathway from Tox21 library - cell viability counter screen (AID 1224834); also: nearly all actives have a fitted effect of over 30% in size; also: potency is read from the fitted curve at half-maximal effect
How it was run: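 ERR reporter cells were plated 6 h before compound addition, then exposed to test compounds in DMSO for 17.5 h at 37 C. Viability was read as CellTiter-Fluor fluorescence after a 30-minute incubation at 37 C.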

[3] = qHTS assay to identify small molecule antagonists of the retinoic acid receptor (RAR) signaling pathway (AID 1159552; also: nearly all actives have a fitted effect of over 50% in size; also: potency is read from the fitted curve at half-maximal effect)
How it was run: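 Cells of the C3RL4 line were seeded, incubated overnight, then dosed with compounds in DMSO followed immediately by retinol (1 uM final). Six hours later luciferase detection reagent went in; signal was measured after 30 min at RT.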

[4] = qHTS assay to identify small molecule agonists of the retinoic acid receptor (RAR) signaling pathway (AID 1159553); also: potency is read from the fitted curve at half-maximal effect
How it was run: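 C3RL4 cells carrying a RARE luciferase reporter were plated overnight at 37 C, then exposed to compounds in DMSO for 6 hr at 37 C and 5% CO2. Luminescence was read 30 min after luciferase reagent addition at room temperature.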

[5] = qHTS assay to identify small molecule antagonists of the estrogen related receptor (ERR) signaling pathway - cell viability counter screen (AID 1224818);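 also: series mostly up to about 46 µM; viability measured after 17.5 h of compound exposure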
How it was run: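 ERR reporter cells plated 6 h at 37 C/5% CO2, then compounds in DMSO pin-transferred and incubated 17.5 h at 37 C. Viability read as CellTiter-Fluor fluorescence after 30 min at 37 C.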

[6] = qHTS assay to identify small molecule agonists of the estrogen related receptor (ERR) signaling pathway (AID 1224820)
How it was run: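 ERR reporter cells (NTP line) plated 2,000/well, incubated 6 h at 37 C/5% CO2, then pinned with compounds in DMSO and held 18 h at 37 C. One-Glo added; luminescence read after 30 min at room temperature.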

[7] = qHTS assay to identify small molecule antagonists of the estrogen related receptor signaling pathway with the pleiotropic PPARgamma coactivator (PGC) cell viability counter screen (AID 1224822; also: potency is read from the fitted curve at half-maximal effect)
How it was run: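 PGC/ERR cells were seeded at 2,000 cells/well, rested 6 h at 37 C/5% CO2, then given compounds in DMSO by pin tool and incubated 17.5 h at 37 C. Viability came from CellTiter-Fluor fluorescence after 30 min.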

[8] = qHTS assay to identify small molecule agonists of the estrogen related receptor signaling pathway with the pleiotropic PPARgamma coactivator (PGC) (AID 1224823)
How it was run: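 PGC/ERR reporter cells were seeded, rested 6 h at 37 C/5% CO2, then exposed to compounds in DMSO by pin transfer for 18 h at 37 C. Luciferase activity was read as luminescence after One-Glo reagent and 30 min at room temperature.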

CC1(C)C(/C=C(\Cl)C(F)(F)F)C1C(=O)OC(C#N)c1cccc(Oc2ccccc2)c1 (stereo not drawn)
Potency [1]: inactive
Potency [2]: inactive

Cc1cc(C)c(C2=C(OC(=O)CC(C)(C)C)C3(CCCC3)OC2=O)c(C)c1
Potency [1]: inactive
Potency [2]: inactive

CN(CCCC(=O)c1cccnc1)N=O
Potency [1]: inactive
Potency [2]: inactive

CC(=O)c1cc(C(C)(C)C)cc2c1CCC2(C)C
Potency [1]: inactive
Potency [2]: inactive

O=C/C(Cl)=C(/Cl)C(=O)O
Potency [1]: inactive
Potency [2]: inactive

N#Cc1ccccc1N
Potency [1]: inactive
Potency [2]: inactive

CC(=O)[O-].[Tl+]
Potency [1]: inactive
Potency [2]: 61.5 µM (active)

O=[N+]([O-])c1cc(C(F)(F)F)c(Cl)c([N+](=O)[O-])c1Cl
Potency [1]: 48.6 µM (active)
Potency [2]: 54.5 µM (active)

C=COCCCl
Potency [1]: inactive
Potency [2]: inactive

CC(=O)[O-].CC(=O)[O-].[Hg+2]
Potency [1]: 4.33 µM (active)
Potency [2]: 3.86 µM (active)

Oc1ccc(I)cc1
Potency [1]: inactive
Potency [2]: inactive

S=C(SSC(=S)N1CCCCC1)N1CCCCC1
Potency [1]: inactive
Potency [2]: 0.531 µM (active)

CC(C)C(=O)Cl
Potency [1]: inactive
Potency [2]: inactive

[Cd+2].[Cl-].[Cl-]
Potency [1]: inactive
Potency [2]: 24.5 µM (active) and 6.11 µM (active)

Clc1ccc(-c2ccccc2)cc1
Potency [1]: inactive
Potency [2]: inactive

ClCc1ccc(Cl)cc1Cl
Potency [1]: inactive
Potency [2]: inactive

CCC(C)c1cc(C(C)(C)C)cc(-n2nc3ccccc3n2)c1O (stereo not drawn)
Potency [1]: inactive
Potency [2]: inactive

CN(C)C(=S)[S-].CN(C)C(=S)[S-].[Cu+2]
Potency [1]: 16.7 µM (active)
Potency [2]: 1.18 µM (active)

CC(Cc1ccc(C(C)(C)C)cc1)CN1C[C@@H](C)O[C@@H](C)C1 (stereo partly drawn)
Potency [1]: inactive
Potency [2]: inactive

O=[N+]([O-])O.O=[N+]([O-])O.[Cd]
Potency [1]: inactive
Potency [2]: 9.69 µM (active)

CN(C)S(=O)(=O)N(SC(F)(Cl)Cl)c1ccccc1
Potency [1]: 48.6 µM (active)
Potency [2]: 30.6 µM (active)

CCN(CC)C(=S)[S-].CCN(CC)C(=S)[S-].[Zn+2]
Potency [1]: 30.4 µM (active)
Potency [2]: 3.41 µM (active)

Cc1cc(Cl)ccc1O[C@H](C)C(=O)O
Potency [1]: inactive
Potency [2]: inactive

Oc1c(Cl)c(Cl)cc(Cl)c1Cl
Potency [3]: 66.7 µM (active)
Potency [4]: inactive

C=CC(=O)OCC(COC(=O)C=C)(COC(=O)C=C)COC(=O)C=C
Potency [3]: 13.7 µM (active)
Potency [4]: 1.93 µM (active)
Potency [2]: 9.69 µM (active)

C[CH2][Hg][N]1C(=O)C2C(C1=O)C1(Cl)C(Cl)=C(Cl)C2(Cl)C1(Cl)Cl (stereo not drawn)
Potency [3]: 11.6 µM (active)
Potency [2]: 13 µM (active)

Nc1ccccc1C(=O)Oc1ccc2ccccc2c1
Potency [3]: inactive
Potency [4]: 0.193 µM (active)
Potency [2]: inactive

CN(C)C1CSSSC1
Potency [3]: inactive
Potency [4]: inactive
Potency [2]: inactive

C=CCC1=C(C)C(OC(=O)C2C(C=C(C)C)C2(C)C)CC1=O (stereo not drawn)
Potency [3]: 61.1 µM (active)
Potency [4]: inactive
outcome [5]: inactive
outcome [6]: inactive
Potency [7]: inactive
outcome [8]: inactive

CC(C)C1CCC(Cc2ccc(Cl)cc2)C1(O)Cn1cncn1 (stereo not drawn)
Potency [3]: 42.8 µM (active)
Potency [2]: 53.9 µM (active)

CC(C)CC(C)(c1ccc(O)cc1)c1ccc(O)cc1
Potency [3]: inactive
Potency [4]: inactive
Potency [2]: 48.7 µM (active)

CC(C)(C)C(O)/C(=C\c1ccc(Cl)cc1Cl)n1cncn1 (stereo not drawn)
Potency [3]: 58.7 µM (active)
Potency [2]: 65.9 µM (active)

N#CCCSCCC#N
Potency [3]: inactive
Potency [4]: inactive
Potency [2]: inactive

Oc1ccc(C2(c3ccc(O)cc3)CCCCC2)cc1
Potency [3]: 41 µM (active)
Potency [2]: 57.9 µM (active)

c1ccc(Nc2ccc3ccccc3c2)cc1
Potency [3]: inactive
Potency [4]: 3.05 µM (active) and 8.63 µM (active)
Potency [2]: inactive

CCc1nn(C)c(C(=O)NCc2ccc(C(C)(C)C)cc2)c1Cl
Potency [3]: 27.3 µM (active)
Potency [2]: 30.6 µM (active)

CCCCCCCCCC[N+](C)(C)CCCCCCCCCC
Potency [3]: 12.2 µM (active)
Potency [2]: 43.3 µM (active)

O=C(CBr)c1ccc(O)cc1
Potency [3]: 54.5 µM (active)

CC(C)OS(C)(=O)=O
Potency [3]: inactive
Potency [4]: inactive
Potency [2]: inactive

O=CC(Br)(Br)Br
Potency [3]: 27.2 µM (active)
Potency [2]: 24.3 µM (active)

CCCSP(=O)(OCC)SCCC
Potency [3]: inactive
Potency [4]: inactive
outcome [5]: inactive
Potency [7]: inactive
Potency [2]: inactive

O=c1[nH]c2ccccc2n1CCCN1CCC(n2c(=O)[nH]c3cc(Cl)ccc32)CC1
Potency [3]: inactive
Potency [4]: inactive
Potency [7]: 23.7 µM (active)
Potency [2]: 29.8 µM (active)

CC(=O)OC1(c2ccccc2)CCN(CCc2ccccc2)CC1
Potency [3]: inactive
Potency [4]: inactive

N#CNC#N
Potency [3]: inactive
Potency [4]: inactive
Potency [2]: inactive

Nc1c(Oc2ccccc2)cc(O)c2c1C(=O)c1ccccc1C2=O
Potency [3]: inactive

COc1cccc(C(=O)CCN[C@@H](C)[C@H](O)c2ccccc2)c1
Potency [3]: 26.6 µM (active)
Potency [4]: inactive
Potency [2]: inactive
